Several values for one entry are separate records, joined by “and”; a condition that tells them apart may be missing. Identical values can stand only once. Inconclusive results are not listed. Some structures have more than one record in an assay (separate samples or runs), and their calls can disagree. Activity calls are given as the source filed them. The call rests on the fitted dose curve; in most records, active means well fitted curve in the direction sought with a large enough effect; inconclusive means small, poorly fitted or top-dose-only effect, or another doubt; inactive means no such curve, though single readings can be large; an effect the other way counts as inactive or inconclusive.
Legend:
TAB109 = test: qHTS profiling for inhibitors of Plasmodium falciparum proliferation (AID 504749); further: nearly all actives have a fitted effect of over 60% in size; further: potency means the concentration at half of the fitted maximal effect; details: P. falciparum in erythrocytes, SYBR Green DNA, 72 h; series mostly up to 28.7 µM
Method in brief: (§1)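 Three-day growth assay of blood-stage parasites in erythrocytes (0.3% parasitemia, 2.5% hematocrit) at 37 C, 5% CO2, quantified by SYBR Green DNA staining after overnight detergent lysis.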

TAB113 = test: as above; details: P. falciparum in erythrocytes, SYBR Green DNA, 72 h; series mostly up to 28.7 µM
Method in brief: as §1

TAB165 = test: as above; details: P. falciparum in erythrocytes, SYBR Green DNA, 72 h; series mostly up to 28.7 µM
Method in brief: as §1

W2 = test: as above; details: P. falciparum in erythrocytes, SYBR Green DNA, 72 h; series mostly up to 28.7 µM
Method in brief: as §1

CRL-7250 [1] = test: Cytotoxic Profiling of Annotated Libraries Using Quantitative High-Throughput Screening (AID 1296008); details: Five cell lines viability, CellTiter-Glo ATP luminescence, 48-72 h; max response: stronger effect = lower value; further: nearly all actives have a fitted effect of over 60% in size; further: potency means the concentration at half of the fitted maximal effect; on max response: on the % scale 0 is the no-effect control and ±100 the full control effect
Method in brief: (§2)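 Cytotoxicity was measured as CellTiter-Glo ATP luminescence, read after 10 min at room temperature. Compound treatment of the cells lasted 48 or 72 hr at 37 degrees Celsius in a qHTS format.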

HEK293 = test: as above; details: Five cell lines viability, CellTiter-Glo ATP luminescence, 48-72 h; max response: stronger effect = lower value
Method in brief: as §2

HaCat [2] = test: as above; details: Five cell lines viability, CellTiter-Glo ATP luminescence, 48-72 h; max response: stronger effect = lower value
Method in brief: as §2

KB-3-1 = test: as above; details: Five cell lines viability, CellTiter-Glo ATP luminescence, 48-72 h; max response: stronger effect = lower value
Method in brief: as §2

NIH3T3 [3] = test: as above; details: Five cell lines viability, CellTiter-Glo ATP luminescence, 48-72 h; max response: stronger effect = lower value
Method in brief: as §2

HACAT [4] = test: qHTS assay to identify novel small-molecules to repurpose for Merkel cell carcinoma treatment (AID 1296009); details: MCC and control cell lines, CellTiter-Glo viability, 72 h; at 44.8 µM (top of the series) unless noted; further: nearly all actives have a fitted effect of over 60% in size; further: potency means the concentration at half of the fitted maximal effect; on activity change, negative = cytotoxicity: on the % scale 0 is the no-effect control and ±100 the full control effect
Method in brief: (§3)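 After compound transfer in DMSO, plates were kept 72 hr at 37 degree celsius. Luminescent ATP signal from CellTiter-Glo served as viability measure, normalized against DMSO and no-cell controls.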

MCC-13 = test: as above; details: MCC and control cell lines, CellTiter-Glo viability, 72 h; series mostly up to 46 µM
Method in brief: as §3

MCC-26 = test: as above; details: MCC and control cell lines, CellTiter-Glo viability, 72 h; series mostly up to 46 µM
Method in brief: as §3

MKL-1 = test: as above; details: MCC and control cell lines, CellTiter-Glo viability, 72 h; series mostly up to 46 µM
Method in brief: as §3

MKL-2 = test: as above; details: MCC and control cell lines, CellTiter-Glo viability, 72 h; series mostly up to 46 µM
Method in brief: as §3

UISO = test: as above; details: MCC and control cell lines, CellTiter-Glo viability, 72 h; series mostly up to 46 µM
Method in brief: as §3

WaGa = test: as above; details: MCC and control cell lines, CellTiter-Glo viability, 72 h; series mostly up to 46 µM
Method in brief: as §3

C33A = test: Primary qHTS to identify gynecologic anti-cancer compounds using libraries of approved drugs and bioactive compounds (AID 1345084); details: Gynecologic cancer cell panel viability, ATPlite luminescence, 48 h; series mostly up to 57.5 µM; further: on the % scale 0 is the no-effect control and ±100 the full control effect; nearly all actives have a fitted effect of over 55% in size
Method in brief: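 ATP-based viability (ATPlite), 1,000 cells/well, 16 h pre-incubation, 48 h compound at 37 C, 5% CO2, 15 min RT before read.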

HEK293T = test: qHTS assay to identify novel small-molecules to repurpose for Merkel cell carcinoma treatment (AID 1296009); details: MCC and control cell lines, CellTiter-Glo viability, 72 h; at 44.8 µM (top of the series); further: nearly all actives have a fitted effect of over 60% in size; further: potency means the concentration at half of the fitted maximal effect; on activity change, negative = cytotoxicity: on the % scale 0 is the no-effect control and ±100 the full control effect
Method in brief: as §3

CRL-7250 [5] = test: as above; details: MCC and control cell lines, CellTiter-Glo viability, 72 h; series mostly up to 44.8 µM
Method in brief: as §3

NIH3T3 [6] = test: as above; details: MCC and control cell lines, CellTiter-Glo viability, 72 h; at 44.8 µM (top of the series) unless noted
Method in brief: as §3

OCCOc1ccccc1
inactive: Potency (TAB109) | Potency (TAB113) | Potency (TAB165) | Potency (W2) | max response (CRL-7250 [1]) 3.79% | max response (HEK293) 1.79% | outcome (HaCat [2]) | max response (KB-3-1) 1.69% and -18.4% | max response (NIH3T3 [3]) 0.364% | outcome (HACAT [4]) | Potency (MCC-13) | Potency (MCC-26) | Potency (MKL-1) | Potency (MKL-2) | Potency (UISO) | Potency (WaGa) | Potency (C33A)

N[C@@H](Cc1ccc(Oc2cc(I)c(O)c(I)c2)c(I)c1)C(=O)O
inactive: max response (CRL-7250 [1]) -1.97% | outcome (HEK293) | outcome (HaCat [2]) | max response (KB-3-1) 6.84% | max response (NIH3T3 [3]) -1.92% | outcome (HACAT [4]) | outcome (HEK293T) | Potency (MCC-13) | Potency (MKL-1) | Potency (MKL-2) | Potency (UISO) | Potency (WaGa) | Potency (C33A)

NP(N)(=O)NC(=O)c1ccc(F)cc1
inactive: Potency (TAB109) | Potency (TAB113) | Potency (TAB165) | Potency (W2) | outcome (CRL-7250 [1]) | outcome (HEK293) | outcome (HaCat [2]) | max response (KB-3-1) -13.3% | max response (NIH3T3 [3]) 4.85% | outcome (CRL-7250 [5]) | outcome (HACAT [4]) | outcome (HEK293T) | Potency (MCC-13) | Potency (MCC-26) | Potency (MKL-1) | Potency (MKL-2) | Potency (UISO) | Potency (WaGa) | Potency (C33A)

Clc1cccc(N2CCNCC2)c1
inactive: Potency (TAB113) | Potency (TAB165) | max response (CRL-7250 [1]) 1.11% | max response (HEK293) 1.3% | outcome (HaCat [2]) | max response (KB-3-1) 5.71% | outcome (NIH3T3 [3]) | outcome (HACAT [4]) | Potency (MCC-13) | Potency (MCC-26) | Potency (MKL-1) | Potency (MKL-2) | outcome (NIH3T3 [6]) | Potency (UISO) | Potency (WaGa) | Potency (C33A)
active: Potency (W2) 7.57 µM

O=C(NC(O)C(Cl)(Cl)Cl)NC(O)C(Cl)(Cl)Cl (centres undefined)
inactive: Potency (TAB109) | Potency (TAB113) | Potency (TAB165) | Potency (W2) | max response (CRL-7250 [1]) 1.53% | max response (HEK293) 0.365% | outcome (HaCat [2]) | max response (KB-3-1) 2.53% | outcome (NIH3T3 [3]) | outcome (HACAT [4]) | Potency (MCC-13) | Potency (MCC-26) | Potency (MKL-1) | Potency (MKL-2) | outcome (NIH3T3 [6]) | Potency (UISO) | Potency (WaGa) | Potency (C33A)

O=C(O)C(=O)c1cn(Cc2ccccc2)c2ccc(-c3ccc(OC(F)(F)F)cc3)cc12
inactive: max response (CRL-7250 [1]) -5.5% | outcome (CRL-7250 [1]) | max response (HEK293) 3.18% | outcome (HEK293) | max response (HaCat [2]) -0.483% | outcome (HaCat [2]) | outcome (KB-3-1) | max response (NIH3T3 [3]) -16.9% and 4.93% | outcome (CRL-7250 [5]) | outcome (HACAT [4]) | outcome (HEK293T) | Potency (MCC-13) | Potency (MCC-26) | Potency (MKL-1) | Potency (MKL-2) | Potency (UISO) | Potency (WaGa) | Potency (C33A)

Cc1ccc2c(c1)C1CN(C)CCC1N2 (centres undefined)
inactive: max response (CRL-7250 [1]) -0.945% | max response (HEK293) 1.62% | outcome (HaCat [2]) | max response (KB-3-1) -4.81% | outcome (NIH3T3 [3]) | outcome (HACAT [4]) inactive [at 17.4 µM] | Potency (MCC-13) | Potency (MKL-1) | Potency (MKL-2) | outcome (NIH3T3 [6]) inactive [at 17.4 µM] | Potency (UISO) | Potency (WaGa) | Potency (C33A)

Oc1ccc(Cl)cc1Cc1ccccc1
inactive: max response (CRL-7250 [1]) -21.4% | max response (HEK293) -23% | max response (HaCat [2]) -19.2% | max response (KB-3-1) -1.59% and -11.5% | max response (NIH3T3 [3]) -10.2% | Potency (MCC-13) | Potency (MKL-1) | Potency (C33A)
active: Potency (TAB165) 6.31 µM | Potency (W2) 4.78 µM | Potency (HEK293) 19.5 µM | Potency (MKL-2) 21.9 µM | Potency (UISO) 34.7 µM

CN1C(=S)CN=C(c2ccccc2)c2cc(Cl)ccc21
inactive: Potency (TAB109) | Potency (TAB113) | Potency (TAB165) | Potency (W2) | outcome (CRL-7250 [1]) | max response (HEK293) -23.9% | outcome (HaCat [2]) | max response (KB-3-1) 4.4% | outcome (NIH3T3 [3]) | outcome (CRL-7250 [5]) | outcome (HACAT [4]) | Potency (MCC-13) | Potency (MCC-26) | Potency (MKL-1) | Potency (MKL-2) | outcome (NIH3T3 [6]) | Potency (UISO) | Potency (WaGa) | Potency (C33A)

CN(C)[C@@H]1C(=O)C(C(N)=O)=C(O)[C@@]2(O)C(=O)C3=C(O)c4c(O)cccc4[C@@](C)(O)[C@H]3C[C@@H]12
inactive: max response (CRL-7250 [1]) -3.81% | outcome (CRL-7250 [1]) | max response (HaCat [2]) -13.2% and 4.81% | max response (KB-3-1) -1.95% and 4.68% | max response (NIH3T3 [3]) -3.21% and -4.63% | outcome (CRL-7250 [5]) | Potency (MCC-13) | Potency (MKL-1) | Potency (MKL-2) | Potency (UISO) | Potency (WaGa) | Potency (C33A)

Cc1cc(SCc2sc(-c3ccc(C(F)(F)F)c(F)c3)nc2C)ccc1OCC(=O)O
inactive: outcome (CRL-7250 [1]) | max response (HEK293) -0.859% | outcome (HEK293) | outcome (HaCat [2]) | max response (KB-3-1) -0.392% | outcome (KB-3-1) | max response (NIH3T3 [3]) 3.63% | outcome (NIH3T3 [3]) | outcome (CRL-7250 [5]) | outcome (HACAT [4]) | outcome (HEK293T) | Potency (MCC-13) | Potency (MKL-1) | Potency (MKL-2) | outcome (NIH3T3 [6]) | Potency (UISO) | Potency (WaGa) | Potency (C33A)

NCC(CC(=O)O)c1ccc(Cl)cc1 (centres undefined)
inactive: Potency (TAB109) | Potency (TAB113) | Potency (TAB165) | Potency (W2) | max response (CRL-7250 [1]) 2.02% | max response (HEK293) -1.23% | outcome (HaCat [2]) | max response (KB-3-1) 2.79% | max response (NIH3T3 [3]) 0.0761% | outcome (HACAT [4]) inactive [at 0.588 µM] | activity change, negative = cytotoxicity (MCC-13) -6.05% [at 0.597 µM] | activity change, negative = cytotoxicity (MCC-26) -16.1% [at 0.597 µM] | activity change, negative = cytotoxicity (MKL-1) -6.57% [at 0.597 µM] | activity change, negative = cytotoxicity (MKL-2) -11.6% [at 0.597 µM] | activity change, negative = cytotoxicity (UISO) -4.03% [at 0.597 µM] | activity change, negative = cytotoxicity (WaGa) -6.81% [at 0.597 µM] | activity change, negative = cytotoxicity (C33A) 1.19% [at 0.462 µM]
